Out of some 370,000 compounds screened, about 760 (0.21%) were called active. The sample holds actives, similar compounds and a random draw of the others, so the mix is not that of the screen. Values without a mark were called inactive.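 Rule for the calls: active = inhibition above a per-campaign cutoff: mean of compounds within control limits plus 3 SD (cut at about 15% in these data); inactive = the rest.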

Chain of Fibrinogen beta chain (Homo sapiens) (P02675 whole entry, looked up): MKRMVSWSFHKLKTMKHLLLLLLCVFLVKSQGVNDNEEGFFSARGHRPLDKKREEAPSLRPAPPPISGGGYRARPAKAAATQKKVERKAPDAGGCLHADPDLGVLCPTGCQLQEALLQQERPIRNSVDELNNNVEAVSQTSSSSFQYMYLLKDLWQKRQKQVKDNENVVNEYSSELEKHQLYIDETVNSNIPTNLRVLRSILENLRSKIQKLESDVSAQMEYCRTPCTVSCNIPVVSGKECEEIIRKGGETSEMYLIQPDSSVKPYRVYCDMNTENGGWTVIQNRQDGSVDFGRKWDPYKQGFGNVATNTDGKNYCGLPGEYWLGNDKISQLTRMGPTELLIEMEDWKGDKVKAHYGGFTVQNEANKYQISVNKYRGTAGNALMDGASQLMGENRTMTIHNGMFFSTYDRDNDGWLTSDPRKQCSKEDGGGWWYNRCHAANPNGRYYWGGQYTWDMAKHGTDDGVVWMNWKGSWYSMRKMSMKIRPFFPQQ

This test concerns the target Fibrinogen beta chain (Homo sapiens) (UniProt P02675). The test can be described thus: inhibitors of Tn6 peptide binding to fibrin DD(E), primary screen, biochemical, fluorescence polarization, human fibrin, Tn6 probe (AID 720509).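 Note: 0% = median of all compound wells on the plate and 100% = blocking peptide control.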 To be noted: Fibrin DD(E) TRITC-Tn6 fluorescence polarization displacement; at 8.3 µM; active compounds read high.
What is called inhibition is the drop in the measured response relative to a control, in per cent. On to `CCc1nc2ccccc2c(C(=O)OC2CCCCC2=O)c1C` (stereo not drawn), for which the inhibition is -0.37%.

As to `Cc1cc2cc(CNC(=O)c3ccc(S(=O)(=O)N4CCOCC4)cc3)ccc2[nH]1`, the inhibition is 16% (active).

As to `CCOC(=O)C(C)Oc1cccc2c(=O)n(CC(=O)N3CCc4ccccc43)ccc12` (stereo not drawn), the inhibition was -1.79%.

In the case of `O=C(CSCc1ccc([N+](=O)[O-])cc1)NCCSCc1ccccc1`, the inhibition is 2.74%.

Regarding `Cc1cccc(C)c1N1CCN(S(=O)(=O)N2CCOCC2)CC1`, the inhibition was -1.95%.

As to `CCCCNC(=O)C[C@@H]1C[C@@]2(C(=O)OCC)CCC=C2N(Cc2ccco2)C1=O`, the inhibition is 3.81%.

Regarding `Oc1c(Cl)cc(Cl)c(Cl)c1Cc1c(O)c(Cl)cc(Cl)c1Cl`, the inhibition was -7.14%.

In the case of `OCCC1CN(Cc2ccc3nsnc3c2)CCN1C1CCCCC1` (stereo not drawn), the inhibition was -12.1%.

As for `O=C(OCCOc1ccccc1Cl)c1cc(S(=O)(=O)N2CCCCC2)ccc1N1CCOCC1`, the inhibition was -7.85%.

As to `Nc1nc(SCC(=O)NNc2c(Cl)cc(Cl)cc2Cl)n[nH]1`, the inhibition was 8.94%.

Regarding `COC(=O)c1cc(NC(=O)c2cc(C(C)(C)C)nn2Cc2cccc(C)c2)ccc1N1CCOCC1`, the inhibition is 4.88%.

On to `C/C(N)=C(/C#N)C(=O)COC(=O)CNS(=O)(=O)c1ccc(C)cc1`, for which the inhibition is 4.06%.

As for `C=C1CCC(N(O)c2cc(C)on2)C(=C)CCC2C1CC2(C)C` (stereo not drawn), the inhibition is -5.24%.

Consider `COc1ccc(S(=O)(=O)NC(CC(=O)NCc2ccccc2OC)c2ccco2)cc1` (stereo not drawn), for which the inhibition is 2.08%.

Take `COC(=O)C1=C(C)NC(=S)NC1c1ccc(OC)cc1` (stereo not drawn): the inhibition is 0.81%.

For the compound `N#Cc1ccc(COC(=O)Cn2nnc(-c3ccccc3)n2)cc1`, the inhibition is 0.38%.

Turning to `Cc1ccc(CNC(=O)COc2ccc3c(c2)CCC3)cc1`, the inhibition was -1.34%.

As for `COc1ccc(NC(=S)N2N=CCC2c2ccccc2)cc1` (stereo not drawn), the inhibition is 4.08%.

Take `Cc1ccc(S(=O)(=O)NCC(=O)NNC(=O)c2ccc(Br)cc2)cc1C`: the inhibition was 0.07%.

With `Cc1ccccc1OCC(=O)Nc1nnc(S(=O)(=O)N2CCCC2)s1`, the inhibition is 3.91%.

For the compound `N#CC1=C(N)Oc2c(sc3ccccc23)C1c1ccco1` (stereo not drawn), the inhibition was 3.91%.

For `CCOC(=O)N1CCN(Cc2nc3cc(NC(=O)CC)ccc3n2CC)CC1`, the inhibition is -8.37%.

On to `CCOc1ccc(C(=O)Nc2cccc(-c3ccc4nncn4n3)c2)cc1`, for which the inhibition was 12.2%.

As for `Cc1oc2nc(SCC(=O)NCc3cccnc3)nc(N)c2c1C`, the inhibition is 7.93%.

On to `CN(CC(=O)Nc1ccccc1Cl)C(=O)c1ccccc1SCC(=O)N1CCCC1`, for which the inhibition was -6.29%.

On to `COc1ccc(Cc2nc3ccc(C(=O)N4CCC(N(C)C)C4)cc3o2)cc1` (stereo not drawn), for which the inhibition was 2.22%.

In the case of `NS(=O)(=O)c1ccc(CNC(=O)c2ccc(Cl)cc2[N+](=O)[O-])cc1`, the inhibition was 9.9%.

For the compound `Cc1nnc2n1N=C(c1ccc3c(c1)NC(=O)CO3)CS2`, the inhibition is 0.86%.

For the compound `CN1CCN(S(=O)(=O)c2ccc(Nc3ccc(F)cc3)nc2)CC1`, the inhibition was -3.71%.

`O=C(CCl)NNc1cccc(Cl)n1`: the inhibition is 30.8% (active).

As to `Cc1ccccc1N(C(=O)Cc1cccs1)C(C(=O)NC1CCCCC1)c1cn(C)nc1C` (stereo not drawn), the inhibition is -5.36%.

`CCn1nnc2cc(C(=O)Nc3ccc(C(=O)OC(C)C)cc3)ccc21`: the inhibition was -3.39%.

For `Cc1cc(-c2nnc(SCC(=O)Nc3ccc(S(N)(=O)=O)cc3)n2N)n[nH]1`, the inhibition is -3.55%.

With `COc1ccc(C2/C=C\CN(S(=O)(=O)c3cccs3)CC(=O)N2Cc2ccc(F)cc2)cc1` (stereo not drawn), the inhibition is -0.69%.

In the case of `CCCCNC(=O)c1ccccc1NC(=O)c1ccccc1N(C)S(C)(=O)=O`, the inhibition is 2.47%.

On to `CC(C)CCNC(=O)CC1C(=O)N(Cc2ccccc2)C(C)c2nc3ccccc3n21` (stereo not drawn), for which the inhibition was 5.33%.

Take `Cc1ccc(C(=O)NC2CCN(C(=O)Nc3ccccc3Cl)CC2)cc1`: the inhibition is 0.49%.

On to `COC(=O)c1cc(=O)n(-c2c(Cl)cc(C(F)(F)F)cc2Cl)[nH]1`, for which the inhibition was 0.92%.

`O=C(NCC1CCCO1)c1ccccc1-c1nc(-c2ccccc2Cl)no1` (stereo not drawn): the inhibition is 8.29%.

On to `CN(C)CCCn1c(N)c(C#N)c2nc(C#N)c(C#N)nc21`, for which the inhibition was 15.8% (active).

In the case of `Cc1cccc(NS(=O)(=O)c2cc(Cl)ccc2Cl)n1`, the inhibition is 1.49%.

Take `NS(=O)(=O)c1ccc(NC(=O)/C=C/c2ccccc2Cl)cc1`: the inhibition is -10.6%.

With `O=C(Nc1ccc2cn[nH]c2c1)c1ccc(S(=O)(=O)N2CCOCC2)cc1`, the inhibition was 3.58%.

`O=C(OCc1cc(=O)n2ccsc2n1)C1(c2ccc(Cl)cc2)CC1`: the inhibition was 4.84%.

With `O=C(CSc1n[nH]c(-c2cccnc2)n1)Nc1ccnc2ccccc12`, the inhibition was -0.07%.

For `S=c1[nH]cc(-c2ccc(Cl)cc2)n1-c1ccccc1`, the inhibition is 1.55%.

Turning to `COc1cccc(NC(=O)C2(C)CCN2Cc2ccccc2Cl)c1` (stereo not drawn), the inhibition is 0.5%.

Take `C[C@@H]1CN([C@H](C)CO)S(=O)(=O)c2ccc(C#CC3CCCCC3)cc2O[C@H]1CN(C)C(=O)Cc1ccncc1`: the inhibition is 2.11%.

Regarding `Cc1ccc(Nc2nc(CSc3nnc(-c4ccncc4)n3-c3ccccc3C)cs2)cc1`, the inhibition was -3.59%.

As to `Cc1cc2nc3c(=O)[nH]c(=O)nc-3n(C[C@H](O)[C@H](O)[C@H](O)CO)c2cc1C`, the inhibition was 16.3% (active).

In the case of `COc1ccc(N(CC(=O)NC2CCCCC2)S(=O)(=O)c2c(C)[nH]c(=O)[nH]c2=O)cc1`, the inhibition was 6%.

Regarding `Cc1ccc(NC(=O)CN2CCc3ccccc3C2)cc1`, the inhibition was 15.8% (active).

With `CCc1nc2c(OCc3ccc(C(F)(F)F)cc3)cccn2c1N(C)C(=O)CC(C)C`, the inhibition is 3.22%.

Consider `CCOCCCNC(=O)c1c[nH]c2cc(C)ccc2c1=O`, for which the inhibition was -0.35%.

On to `CCN(CC)P(=O)(C(NC(=O)OC)C(F)(F)C(F)(F)C(F)(F)C(F)F)N(CC)CC` (stereo not drawn), for which the inhibition was 0.37%.

As to `N=c1n(Cc2ccc(Cl)cc2)c2ccccc2n1CC(O)c1ccco1` (stereo not drawn), the inhibition is 0.26%.

For the compound `Cc1cc(NS(=O)(=O)c2ccc(NC(=O)CSc3nnc(-c4ccc(C(C)(C)C)cc4)n3Cc3ccco3)cc2)nc(C)n1`, the inhibition is 6.53%.

Turning to `CC(C)CSc1nnc(-c2cccnc2)n1Cc1ccccc1`, the inhibition is -2.2%.

In the case of `O=C(COC(=O)c1ccc(F)cc1F)Nc1ncccn1`, the inhibition was 2.94%.

In the case of `Cc1nn(C)cc1N1C(=O)c2cccc3c(N)ccc(c23)C1=O`, the inhibition is 19.6% (active).

On to `CCc1cc(-c2nnc(SCC(=O)NC3CC3)n2C)cs1`, for which the inhibition was 18.6% (active).

On to `C[C@H]([C@@H](O)[C@@H](O)[C@@H](C)C(C)(C)C)[C@H]1CC[C@H]2C3CC[C@H]4C[C@H](OS(=O)(=O)O)[C@@H](OS(=O)(=O)O)C[C@]4(C)[C@H]3CC[C@]12C` (stereo partly drawn), for which the inhibition was 3.35%.

`COc1ccc([C@H]2OC(=O)C[C@H]2C(=O)N2CCN(c3ccccc3F)CC2)cc1OC`: the inhibition is -0.84%.

For `CCCN(CC(=O)Nc1ccc(OC)c(OC)c1)CC(=O)Nc1ccc(F)c(F)c1F`, the inhibition was 7.52%.

On to `CCN(CC)C(=O)CC[C@@H]1CC[C@]2(CCCN(S(=O)(=O)C3CCCCC3)C2)O1`, for which the inhibition is -5.4%.

For `Cc1ccccc1OCC(=O)NCC(=O)OCC(=O)c1ccc2ccccc2c1`, the inhibition is -2.48%.

As for `O=S(=O)(Nc1ccc(-n2cnnn2)cc1)c1ccc(Cl)cc1`, the inhibition was -1.46%.

As to `Cc1ccc(NC(=O)C(C)Sc2nnc(C3CC3)n2C2CC2)cc1S(=O)(=O)N1CCOCC1` (stereo not drawn), the inhibition was -3.46%.

On to `Cc1cccc(N(C(=O)c2csnn2)C(C(=O)NCc2ccccc2)c2ccncc2)c1` (stereo not drawn), for which the inhibition was 1%.

In the case of `CC(C)Cc1ccc(S(=O)(=O)N2CCN(C(=O)c3ccco3)CC2)cc1`, the inhibition was 0.21%.

As for `CC(CNS(=O)(=O)c1ccc(Br)cc1)CN(C)C` (stereo not drawn), the inhibition was -0.63%.

Turning to `O=C(NC1CCc2ccccc21)C12CN(Cc3ccccc3)CC1C(c1cccc([N+](=O)[O-])c1)=NO2` (stereo not drawn), the inhibition is 1.76%.

Turning to `C[C@@H]1CN([C@H](C)CO)C(=O)CCCn2cc(nn2)CO[C@H]1CN(C)S(=O)(=O)c1ccc(Oc2ccccc2)nc1`, the inhibition is -1.11%.

Consider `Cc1nc(-c2ccc(F)cc2)c(CC(=O)N2CCN(S(=O)(=O)c3ccc(F)cc3)CC2)s1`, for which the inhibition was -5.03%.

As for `CSC1=NN(c2ccccc2)CN(c2ccccc2)N1C`, the inhibition was -0.87%.

As for `Cc1ccc(NC(=O)Cn2sc3ccccc3c2=O)cc1`, the inhibition was 1.72%.

With `Cc1cc2ccccc2n1CCNC(=O)COc1ccc2ccccc2c1`, the inhibition was 52.5% (active).

On to `O=C(Nc1ccc(N2CCOCC2)cc1)c1cccc2c(-c3ccc(F)c(F)c3)coc12`, for which the inhibition is -1.54%.

On to `CC(C)CN1CC(C)C(=O)N(c2ccccc2)C1=S` (stereo not drawn), for which the inhibition is 11.7%.

Turning to `COc1ccc(N2C(=O)NC(NS(=O)(=O)c3ccc(Cl)cc3)(C(F)(F)F)C2=O)cc1` (stereo not drawn), the inhibition is 16.5% (active).

Regarding `CN(Cc1ccccc1)C(=O)CCC1CCN(C(=O)c2ccco2)CC1`, the inhibition is -1.06%.

On to `CN1c2ccc(C=O)c3c(C=O)ccc(c23)N(C)C1(C)C`, for which the inhibition was 29.5% (active).

On to `COc1cc(NC(=O)c2ccc(CNc3c(N4CCCC4)c(=O)c3=O)cc2)cc(OC)c1OC`, for which the inhibition is 17.7% (active).

For the compound `CCOC(=O)N1CCN(Cc2nc(N)nc(Nc3ccc(C)cc3)n2)CC1`, the inhibition was 17% (active).

On to `Cc1cc(C)c2nc(NC(=O)C3CCCO3)sc2c1` (stereo not drawn), for which the inhibition was 15.3% (active).

Turning to `O=C(c1c(F)cccc1F)N1CCN(c2ncc(Br)cn2)CC1`, the inhibition is -1.65%.

Take `COCC(C)n1c(C)cc(C(=O)COc2ccc(C)nc2[N+](=O)[O-])c1C` (stereo not drawn): the inhibition was 2.28%.

`CCn1ccnc1CN(C)C(=O)c1ccc2nc(Cc3ccc(OC)cc3)oc2c1`: the inhibition is -4.19%.

The values above are taken from PubChem BioAssay AID720509 (The Scripps Research Institute Molecular Screening Center, 2013).
